FLuc inh: blocks purified firefly luciferase enzyme activity; P08659; purified P. pyralis luciferase, luminescence, biochemical; Potency, µM (doses to about 115 µM), usual class: inhibitors; 76,000 tested, 2.5% active; also: nearly all actives have a fitted effect of over 65% in size
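FLuc 10nM, D-luciferin 10uM, ATP 10uM, Mg acetate 10mM, Tris acetate pH 7.5, Tween/BSA; cpd qHTS; enzyme added last; CCD luminescence.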
NPR1 antag: blocks ANP-stimulated signaling of human Npr1 receptor; HEK293 hNpr1 GloSensor cGMP, ANP-stimulated luminescence; Potency, µM (doses to about 46.3 µM), hits mostly inhibitors; 76,000 tested, 1.6% active; calls by dose curve; also: nearly all actives have a fitted effect of over 60% in size
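HEK293 cells stably expressing human Npr1 and cGMP GloSensor pGS-40F, loaded 2 h with 2% GloSensor reagent, given compound 30 min at room temperature. Luminescence read before and 20 min after 0.1 nM hNppA.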
3T3 cytotox: NIH 3T3 cell cytotoxicity. AID 1345082. Potency, µM (series often up to 96.7 µM), hits mostly inhibitors. 94,000 tested, 4.3% active. NIH 3T3 viability, CellTiter-Glo ATP luminescence, 48-72 h; also: nearly all actives have a fitted effect of over 55% in size
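NIH 3T3 cells at 400 cells/well received 23 nL of compound by pintool and were incubated 48 or 72 h at 37 °C. Viability was read as ATP-coupled CellTiter-Glo luminescence.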
GPT2 inhibitor: GPT2 alanine aminotransferase inhibition. Recombinant GPT2, coupled pyruvate oxidase/HRP Amplex Red fluorescence. Q8TD30. Potency, µM (series often up to 57.7 µM), actives largely listed as inhibitors. 100,000 tested, 0.25% active; also: nearly all actives have a fitted effect of over 60% in size
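GPT2 10ng/uL, a-KG 250uM, L-Ala 2mM, HEPES pH7.5 + 0.0001% Tween; 30 min RT. Then Amplex mix (PO/HRP/ThPP), 30 min RT dark, fluorescence. AOA 50uM used as positive control.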
HEK293 tox: cytotoxic compounds in HEK 293 cells; Potency, µM (top dose mostly 115 µM), most hits filed as inhibitors; HEK 293 viability, ATP luminescence (CellTiter-Glo), 48-72 h; AID 1345083; 94,000 tested, 6.6% active; also: nearly all actives have a fitted effect of over 60% in size
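250 HEK 293 cells/well; compound by pintool; incubated 48 or 72 hr at 37 degree Celsius; CellTiter-Glo added, 10 min RT, luminescence imaged.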
Of the large screens only hits and unclear results are named; the others gave an inactive call; ! = not active in a repeat. Compounds with a hit are over-represented: about 10% of the library has one in this group of screens. Unless noted, calls follow the shape of the dose curve; as a rule, active = well fitted curve in the direction sought with a large enough effect; inconclusive = small, poorly fitted or top-dose-only effect, or another doubt; inactive = no such curve, though single readings can be large; an effect the other way counts as inactive or inconclusive.

CCc1cccc2c(C(CC(=O)N3CCCC3)c3cccc([N+](=O)[O-])c3)c[nH]c12 (centres undefined)	3T3 cytotox 28µM, HEK293 tox inconclusive
CCn1nc(C)c(-c2cc(C(=O)NCCc3noc(COC)n3)no2)c1C	3T3 cytotox inconclusive, HEK293 tox inconclusive
Cc1nn2c(c1-c1ccccc1C(C)C)N(C(=O)c1cc3ccccc3n1C)CCC2	NPR1 antag inconclusive, 3T3 cytotox 22µM, HEK293 tox 50µM
COc1ccc(CN2Cc3cc(NC(=O)c4ccc5c(c4)OCO5)ccc3OC(C)C2=O)cc1 (centres undefined)	3T3 cytotox inconclusive, HEK293 tox 22µM
Cc1nn(C)c2nc(NCCC(=O)N3CCC(C)CC3)sc12	3T3 cytotox inconclusive, HEK293 tox inconclusive
COc1ccc(C(=O)Nc2nc3c(s2)C[C@@H]2[C@](C)(CO)[C@H](O)CC[C@@]2(C)[C@@H]3CC(=O)NCc2ccccc2)cc1	3T3 cytotox inconclusive
O=C(c1ccncc1)N1CCC2(CC1)CC(c1cccc(C(F)(F)F)c1)=NO2	HEK293 tox 89.1µM (no result: FLuc inh, NPR1 antag, GPT2 inhibitor)
Cc1nn(-c2ccccc2)c2c1C(C1CC1)N(CC1CN(C(=O)N(C)C)C1)C2=O (centres undefined)	3T3 cytotox inconclusive, HEK293 tox 44.7µM (no result: FLuc inh, NPR1 antag, GPT2 inhibitor)
CC1=C[C@@H](CNC(=O)c2ccccc2)[C@H](C(C)C)C[C@H]1Cc1nnc(-c2cncn2C)o1	3T3 cytotox 100µM, HEK293 tox 79µM
CCc1nc(N2CCc3ccccc3C2)ncc1C(=O)O	FLuc inh 22µM, 3T3 cytotox 25µM, HEK293 tox 32µM
CON=C(C(=O)N[C@@H]1C(=O)N2C(C(=O)O)=C(CSC(=O)c3ccco3)CS[C@H]12)c1csc(N)n1	none (no result: FLuc inh, NPR1 antag, 3T3 cytotox, HEK293 tox)
C=C(C)C(=O)O[C@H]1[C@H]2C(=C)C(=O)O[C@@H]2C[C@@H](C)[C@@H]2O[C@@H]2C(=O)[C@](C)(O)[C@@H]1OC(C)=O	none (no result: FLuc inh, NPR1 antag, 3T3 cytotox, HEK293 tox)
CC1(C(=O)NCc2cnccn2)CCc2cnc(Nc3ccccc3)nc21 (centres undefined)	3T3 cytotox inconclusive, HEK293 tox inconclusive
O=[S+]1([O-])NC2(CCN(CC3CCCC3)CC2)COc2ccccc21	none (no result: FLuc inh, NPR1 antag)
O=C(c1cc(F)ccc1F)N1CCC2(CC1)N(c1ccccc1)C(=O)CS2(=O)=O	none
COCc1ccc2c(c1)c(OC(C)(C)C(=O)Nc1cc(C)nn1C)nn2Cc1ccccc1	3T3 cytotox inconclusive, HEK293 tox inconclusive
CC(C)CNC(=O)c1cc2n(n1)CC(c1ccc3c(c1)OCO3)OC2 (centres undefined)	3T3 cytotox 39.8µM, HEK293 tox 44.7µM
CCc1nc2c(c(-c3ccc(Cl)cc3)n1)CCN(Cc1cccc3ccccc13)CC2	HEK293 tox 44.7µM
CCC(=O)N1Cc2ccccc2CC2(CCCN2Cc2ccc(OC)cc2)C1 (centres undefined)	none (no result: FLuc inh, NPR1 antag)
O=C([C@H]1C[C@H](Oc2ccccc2)CN1C(=O)Nc1cccc(F)c1)N1CCOCC1	none
CN1C[C@@H](F)[C@@H](OCc2nc3ccc(C(F)(F)F)cc3[nH]2)C1	FLuc inh 50µM, 3T3 cytotox inconclusive
Cc1cccc(O[C@H]2COCCN(c3nc4ccccc4s3)C2)n1	FLuc inh 50µM, 3T3 cytotox inconclusive, HEK293 tox 100µM
O=C(c1cn[nH]c1-c1ccc(F)cc1)N1CCC(OCCOc2ccccc2)CC1	3T3 cytotox inconclusive, HEK293 tox 50µM (no result: FLuc inh, NPR1 antag)
Cc1nn2c(c1-c1ccccc1OCc1ccccc1)N(C(=O)Cc1ccccc1)CCC2	NPR1 antag inconclusive, 3T3 cytotox 44.7µM, HEK293 tox 79.4µM
O=C(Cc1c[nH]c2ncc(-c3ccccc3)cc12)NCCCn1ccnc1	3T3 cytotox inconclusive
O=C(Cc1ccc(F)cc1)N1CCc2nc(-c3ccc(Cl)cc3)nc(-c3ccccc3)c2C1	3T3 cytotox inconclusive, HEK293 tox 35µM
Cc1ccc(Nc2ccnc(N3CCN(C(=O)Cc4ccc(F)cc4)CC3)n2)cc1	3T3 cytotox 31.6µM, HEK293 tox inconclusive (no result: FLuc inh, NPR1 antag)
CN(C)c1ccc(C(=O)N[C@H]2C[C@@H](c3nc(-c4ccc5ccccc5c4)no3)N(C)C2)cc1	3T3 cytotox inconclusive, HEK293 tox inconclusive
CCCn1cc(-c2ccncc2)cc1C(=O)N1CCN(c2ccccn2)CC1	NPR1 antag inconclusive, 3T3 cytotox inconclusive, HEK293 tox inconclusive
COc1ccc(N2CC3CCC(C2)N3Cc2ccc(NC(C)=O)cc2)cc1	GPT2 inhibitor inconclusive (no result: FLuc inh, NPR1 antag)
O=C(NC1CCCN(c2cc(-c3ccc(F)cc3)[nH]n2)C1)c1ccncc1 (centres undefined)	FLuc inh 40µM, HEK293 tox inconclusive
CC1(C(=O)NCCN2CCOCC2)CCCc2cnc(NCc3ccccc3)nc21 (centres undefined)	3T3 cytotox inconclusive
COc1ccc(C(=O)N2CCc3nc(-c4ccccc4)nc(-c4ccc(OC)cc4)c3C2)cc1	HEK293 tox inconclusive
O=C(NCc1nnc2n1C(C(=O)O)CC2)c1ccc2c(c1)OCO2 (centres undefined)	none (no result: FLuc inh, NPR1 antag)
Cn1cccc1CN1CCC(N2CCNC2=O)CC1	none (no result: FLuc inh, NPR1 antag)
Cc1cccc(C(=O)N2CCC3(CC2)CC(N(C2CC2)S(C)(=O)=O)CCO3)c1 (centres undefined)	none
Cc1ccc(CN2CC[C@H](CO)[C@H](NC(=O)c3cccnc3)C2)s1	none
CCCNC(=O)[C@@H]1Cc2cn(Cc3c(C)noc3C)c3cccc(c23)[C@H](CC(C)C)N1	3T3 cytotox 70.8µM, HEK293 tox 25.1µM
O=C(Nc1cccc(C(F)(F)F)c1)c1nc2c(o1)CCN(CC1CC1)CC2	3T3 cytotox inconclusive, HEK293 tox inconclusive
NC(=O)[C@@H]1CN(C(=O)c2cnccn2)C[C@H]1COc1ccccc1	none
Cc1nc2c(c(-c3ccc(O)cc3)n1)CN(Cc1ccc(OC(F)(F)F)cc1)CCC2	NPR1 antag inconclusive, 3T3 cytotox inconclusive, HEK293 tox 35.5µM
COC(=O)c1cc(OCC2CCC2)cc(C(=O)N2[C@H]3CCNC[C@@H]2CC3)c1	3T3 cytotox inconclusive
CN(C)C(=O)CNC(=O)c1cccc(-c2ccc(C(F)(F)F)cc2)c1	3T3 cytotox inconclusive, HEK293 tox 40µM (no result: FLuc inh, NPR1 antag)
CCc1cccc2c(C(CC(=O)N3CCc4ccccc4C3)c3cccc4c3OCO4)c[nH]c12 (centres undefined)	3T3 cytotox 18µM, HEK293 tox inconclusive
O=C(NCCCc1ccccc1)C1CCN(Cc2ccccc2-c2ccccc2F)CC1	3T3 cytotox inconclusive, HEK293 tox 22.4µM (no result: FLuc inh, NPR1 antag, GPT2 inhibitor)
c1cc(Cn2ccc3c(N4CCOCC4)nc(-c4cn[nH]c4)cc32)ccn1	3T3 cytotox inconclusive
CCC(CC)n1c(=O)n(Cc2cc(C(C)C)no2)c2cc(C(=O)O)cnc21	3T3 cytotox 79.4µM
O=c1cc(-c2ccccn2)oc2c(Nc3ccccc3)nccc12	3T3 cytotox inconclusive, HEK293 tox inconclusive
COc1ccc(-c2noc([C@@H]3Cc4nc[nH]c4CN3Cc3ccc(CO)o3)n2)cc1	FLuc inh 39.8µM
COCC(=O)N1CCN(C(=O)c2cccc(F)c2)C[C@H]1C(=O)N[C@H](C)C(=O)OC	none
COCCOC1CCOC2(CCN(C(=O)CCCc3ccccc3)CC2)C1 (centres undefined)	FLuc inh 28µM, HEK293 tox inconclusive

Screening results from PubChem.
